# Laboratory results published in article PMC7862700, “An all-to-all approach to the identification of sequence-specific readers for epigenetic DNA modifications on cytosine”.
# Columns and labels:
# Assay in all cases: DAPPL (digital affinity profiling via proximity ligation, sequencing); 10 mM Tris-HCl pH 7.5, 50 mM NaCl, 1 mM DTT, 4% glycerol, room temperature, 30 min; GST-TFs on glutathione beads, 16-mer random dsDNA library, 0.1% formaldehyde crosslink after washing; high values mean tight binding
# FEV = molecular target: T1, FEV (Homo sapiens, UniProt Q99581 1-238); conditions: protein: recombinant; tags: N-terminal GST; dsDNA, one strand shown
# T1 sequence: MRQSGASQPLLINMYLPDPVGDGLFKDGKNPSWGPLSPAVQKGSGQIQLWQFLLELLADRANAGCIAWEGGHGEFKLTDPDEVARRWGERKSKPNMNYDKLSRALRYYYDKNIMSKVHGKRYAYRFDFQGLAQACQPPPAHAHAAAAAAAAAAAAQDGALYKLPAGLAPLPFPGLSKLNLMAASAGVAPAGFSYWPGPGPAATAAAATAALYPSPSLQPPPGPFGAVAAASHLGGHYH
# Method in brief: (§1)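 Binding signal is each hexamer's read frequency for a factor divided by its frequency in the tag-only sample. The factors were GST-fused human transcription factors from yeast, captured on glutathione beads, DNA-barcoded and pooled with that sample. Pools were incubated with 200 nmole of a random double-stranded 16-mer DNA library in Tris/NaCl/DTT/glycerol buffer at room temperature for 30 min, then washed, crosslinked with 0.1% formaldehyde, proximity-ligated with BsaI/T4 ligase (1 h, 37 °C), PCR-amplified and sequenced on an Illumina NextSeq500.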
# ETV5 = ETV5 (Homo sapiens, UniProt P41161 1-510); conditions: protein: recombinant; tags: N-terminal GST; dsDNA, one strand shown
# ETV5, sequence (P41161 whole entry): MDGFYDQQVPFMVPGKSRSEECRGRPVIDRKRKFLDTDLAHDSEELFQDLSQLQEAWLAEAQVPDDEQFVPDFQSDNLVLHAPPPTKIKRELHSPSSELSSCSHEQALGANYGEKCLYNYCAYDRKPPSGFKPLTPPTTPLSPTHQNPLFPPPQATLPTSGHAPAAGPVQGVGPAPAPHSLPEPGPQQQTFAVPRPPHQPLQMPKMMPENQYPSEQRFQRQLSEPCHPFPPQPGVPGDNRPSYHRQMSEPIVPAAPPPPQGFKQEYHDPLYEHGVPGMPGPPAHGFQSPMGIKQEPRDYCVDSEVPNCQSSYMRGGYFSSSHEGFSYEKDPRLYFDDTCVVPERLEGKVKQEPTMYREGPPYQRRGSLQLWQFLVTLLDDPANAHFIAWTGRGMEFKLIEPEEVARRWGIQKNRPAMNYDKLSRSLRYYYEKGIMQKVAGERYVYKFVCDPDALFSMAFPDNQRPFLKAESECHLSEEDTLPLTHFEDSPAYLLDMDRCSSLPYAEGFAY
# Method in brief: as §1
# HSF1 = HSF1 (Homo sapiens, UniProt Q00613 1-529); conditions: protein: recombinant; tags: N-terminal GST; chain copies: 3; dsDNA, one strand shown
# HSF1, sequence (Q00613 whole entry): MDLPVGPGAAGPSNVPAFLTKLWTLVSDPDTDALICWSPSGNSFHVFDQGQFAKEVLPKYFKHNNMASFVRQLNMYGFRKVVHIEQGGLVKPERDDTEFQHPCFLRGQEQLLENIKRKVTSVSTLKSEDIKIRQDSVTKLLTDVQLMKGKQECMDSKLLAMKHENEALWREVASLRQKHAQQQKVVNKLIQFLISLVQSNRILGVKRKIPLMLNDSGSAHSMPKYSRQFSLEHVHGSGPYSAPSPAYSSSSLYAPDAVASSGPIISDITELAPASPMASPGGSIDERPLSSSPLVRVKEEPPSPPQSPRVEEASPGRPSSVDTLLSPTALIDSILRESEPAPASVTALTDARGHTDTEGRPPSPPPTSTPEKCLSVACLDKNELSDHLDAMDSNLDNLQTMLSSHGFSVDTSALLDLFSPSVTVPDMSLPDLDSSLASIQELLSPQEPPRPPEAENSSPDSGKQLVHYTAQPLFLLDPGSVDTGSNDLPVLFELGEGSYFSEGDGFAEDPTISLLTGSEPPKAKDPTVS
# Method in brief: as §1
# SPIC = molecular target: T2, SPIC (Homo sapiens, UniProt Q8N5J4 1-248); conditions: protein: recombinant; tags: N-terminal GST; dsDNA, one strand shown
# T2 sequence: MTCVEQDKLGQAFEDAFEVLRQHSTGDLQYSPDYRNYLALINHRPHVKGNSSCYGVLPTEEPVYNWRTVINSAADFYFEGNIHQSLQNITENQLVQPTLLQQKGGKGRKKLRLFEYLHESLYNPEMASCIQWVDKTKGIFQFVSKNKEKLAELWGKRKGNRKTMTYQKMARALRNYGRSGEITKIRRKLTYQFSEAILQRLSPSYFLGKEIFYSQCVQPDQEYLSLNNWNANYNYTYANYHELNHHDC
# Method in brief: as §1
# ELF4 = ELF4 (Homo sapiens, UniProt Q99607 1-663); conditions: protein: recombinant; tags: N-terminal GST; dsDNA, one strand shown
# ELF4, sequence (Q99607 whole entry): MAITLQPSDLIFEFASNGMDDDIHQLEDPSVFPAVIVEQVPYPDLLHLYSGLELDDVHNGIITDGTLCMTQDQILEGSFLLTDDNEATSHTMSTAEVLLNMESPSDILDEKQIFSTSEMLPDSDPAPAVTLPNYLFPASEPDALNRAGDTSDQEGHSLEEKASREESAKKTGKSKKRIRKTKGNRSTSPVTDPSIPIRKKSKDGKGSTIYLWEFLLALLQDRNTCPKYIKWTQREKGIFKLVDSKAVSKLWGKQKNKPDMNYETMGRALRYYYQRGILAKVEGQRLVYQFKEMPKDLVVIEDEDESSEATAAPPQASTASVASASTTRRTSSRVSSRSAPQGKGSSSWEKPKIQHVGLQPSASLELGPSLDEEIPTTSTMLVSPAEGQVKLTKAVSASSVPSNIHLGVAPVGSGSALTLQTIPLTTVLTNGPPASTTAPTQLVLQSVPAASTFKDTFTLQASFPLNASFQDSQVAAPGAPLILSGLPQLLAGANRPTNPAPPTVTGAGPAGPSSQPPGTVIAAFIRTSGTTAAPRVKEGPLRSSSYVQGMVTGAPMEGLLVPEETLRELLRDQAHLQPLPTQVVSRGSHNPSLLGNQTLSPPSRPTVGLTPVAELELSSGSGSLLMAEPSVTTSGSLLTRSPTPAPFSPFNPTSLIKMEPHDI
# Method in brief: as §1
# ELK4 = molecular target: T3, ELK4 (Homo sapiens, UniProt P28324-2 1-405); conditions: protein: recombinant; tags: N-terminal GST; dsDNA, one strand shown
# T3 sequence: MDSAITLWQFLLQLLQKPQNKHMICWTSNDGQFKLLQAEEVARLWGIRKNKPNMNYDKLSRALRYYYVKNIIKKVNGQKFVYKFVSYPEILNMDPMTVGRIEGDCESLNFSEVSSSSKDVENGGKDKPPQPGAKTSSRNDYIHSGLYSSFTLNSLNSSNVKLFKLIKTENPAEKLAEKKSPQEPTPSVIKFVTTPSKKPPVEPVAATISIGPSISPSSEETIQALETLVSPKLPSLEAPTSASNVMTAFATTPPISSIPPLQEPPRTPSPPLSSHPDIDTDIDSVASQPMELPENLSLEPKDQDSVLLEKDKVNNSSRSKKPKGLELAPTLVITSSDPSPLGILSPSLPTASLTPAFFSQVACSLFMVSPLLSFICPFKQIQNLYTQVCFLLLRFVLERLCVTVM
# Method in brief: as §1
# ETV2 = molecular target: T4, ETV2 (Homo sapiens, UniProt O00321 1-342); conditions: protein: recombinant; tags: N-terminal GST; dsDNA, one strand shown
# T4 sequence: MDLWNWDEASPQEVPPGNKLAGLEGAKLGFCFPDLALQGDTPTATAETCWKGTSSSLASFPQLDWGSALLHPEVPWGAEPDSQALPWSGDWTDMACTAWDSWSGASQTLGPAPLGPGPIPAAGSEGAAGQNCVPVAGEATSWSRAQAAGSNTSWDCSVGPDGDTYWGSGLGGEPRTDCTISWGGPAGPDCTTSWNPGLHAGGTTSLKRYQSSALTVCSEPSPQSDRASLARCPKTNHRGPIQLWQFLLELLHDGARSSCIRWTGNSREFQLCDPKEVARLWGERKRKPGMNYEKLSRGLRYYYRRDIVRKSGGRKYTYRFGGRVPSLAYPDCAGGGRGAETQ
# Method in brief: as §1
# ELF3 = molecular target: T5, ELF3 (Homo sapiens, UniProt P78545 1-371); conditions: protein: recombinant; tags: N-terminal GST; dsDNA, one strand shown
# T5 sequence: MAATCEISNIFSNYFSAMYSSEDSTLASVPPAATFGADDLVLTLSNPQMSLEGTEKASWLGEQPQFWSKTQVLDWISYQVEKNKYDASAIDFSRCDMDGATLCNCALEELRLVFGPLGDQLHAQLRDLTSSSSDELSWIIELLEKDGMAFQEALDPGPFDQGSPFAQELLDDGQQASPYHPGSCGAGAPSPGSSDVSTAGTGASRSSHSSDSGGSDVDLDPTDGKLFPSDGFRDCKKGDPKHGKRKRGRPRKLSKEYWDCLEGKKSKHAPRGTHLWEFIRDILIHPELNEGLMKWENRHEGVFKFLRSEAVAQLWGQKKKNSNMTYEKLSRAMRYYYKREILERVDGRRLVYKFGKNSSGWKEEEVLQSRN
# Method in brief: as §1
# CRX = CRX (Homo sapiens, UniProt O43186 1-299); conditions: protein: recombinant; tags: N-terminal GST; dsDNA, one strand shown
# CRX, sequence (O43186 whole entry): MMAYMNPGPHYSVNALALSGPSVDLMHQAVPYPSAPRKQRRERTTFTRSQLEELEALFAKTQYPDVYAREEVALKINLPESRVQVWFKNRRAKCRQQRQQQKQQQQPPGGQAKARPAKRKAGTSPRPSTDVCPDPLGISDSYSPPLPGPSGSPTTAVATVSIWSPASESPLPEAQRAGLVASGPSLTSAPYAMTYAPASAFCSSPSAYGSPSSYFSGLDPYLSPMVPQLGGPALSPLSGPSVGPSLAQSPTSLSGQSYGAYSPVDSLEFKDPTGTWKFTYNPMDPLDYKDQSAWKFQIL
# Method in brief: as §1
# ETV1 = ETV1 (Homo sapiens, UniProt P50549 1-477); conditions: protein: recombinant; tags: N-terminal GST; dsDNA, one strand shown
# ETV1, sequence (P50549 whole entry): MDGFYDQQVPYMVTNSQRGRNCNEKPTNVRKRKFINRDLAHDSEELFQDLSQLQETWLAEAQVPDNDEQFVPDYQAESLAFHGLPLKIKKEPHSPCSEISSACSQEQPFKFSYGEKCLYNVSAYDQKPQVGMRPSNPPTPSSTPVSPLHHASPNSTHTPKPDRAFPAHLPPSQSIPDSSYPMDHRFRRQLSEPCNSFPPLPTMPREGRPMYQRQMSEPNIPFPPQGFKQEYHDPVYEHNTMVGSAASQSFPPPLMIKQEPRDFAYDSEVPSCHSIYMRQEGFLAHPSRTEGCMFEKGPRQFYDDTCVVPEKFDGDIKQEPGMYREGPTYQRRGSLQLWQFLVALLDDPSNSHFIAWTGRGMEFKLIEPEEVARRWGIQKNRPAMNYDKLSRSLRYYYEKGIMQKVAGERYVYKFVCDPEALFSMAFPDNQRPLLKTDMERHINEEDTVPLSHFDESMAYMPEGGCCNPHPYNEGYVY
# Method in brief: as §1
Sequence,binding signal (FEV),binding signal (ETV5),binding signal (HSF1),binding signal (SPIC),binding signal (ELF4),binding signal (ELK4),binding signal (ETV2),binding signal (ELF3),binding signal (CRX),binding signal (ETV1)
CTAAAA,"1.09 fold enrichment (6-mer frequency, TF over GST control)","1.16 fold enrichment (6-mer frequency, TF over GST control)","1.26 fold enrichment (6-mer frequency, TF over GST control)","1.25 fold enrichment (6-mer frequency, TF over GST control)","1.24 fold enrichment (6-mer frequency, TF over GST control)","1.21 fold enrichment (6-mer frequency, TF over GST control)","1.21 fold enrichment (6-mer frequency, TF over GST control)","1.12 fold enrichment (6-mer frequency, TF over GST control)","1.4 fold enrichment (6-mer frequency, TF over GST control)","1.19 fold enrichment (6-mer frequency, TF over GST control)"
TTGATC,"1.17 fold enrichment (6-mer frequency, TF over GST control)","1.26 fold enrichment (6-mer frequency, TF over GST control)","1.48 fold enrichment (6-mer frequency, TF over GST control)","1.25 fold enrichment (6-mer frequency, TF over GST control)","1.14 fold enrichment (6-mer frequency, TF over GST control)","1.14 fold enrichment (6-mer frequency, TF over GST control)","1.09 fold enrichment (6-mer frequency, TF over GST control)","1.01 fold enrichment (6-mer frequency, TF over GST control)","1.71 fold enrichment (6-mer frequency, TF over GST control)","1.15 fold enrichment (6-mer frequency, TF over GST control)"
CACATT,"1.18 fold enrichment (6-mer frequency, TF over GST control)","1.19 fold enrichment (6-mer frequency, TF over GST control)","1.14 fold enrichment (6-mer frequency, TF over GST control)","1.26 fold enrichment (6-mer frequency, TF over GST control)","1.16 fold enrichment (6-mer frequency, TF over GST control)","1.13 fold enrichment (6-mer frequency, TF over GST control)","1.28 fold enrichment (6-mer frequency, TF over GST control)","1.43 fold enrichment (6-mer frequency, TF over GST control)","1.06 fold enrichment (6-mer frequency, TF over GST control)","1.28 fold enrichment (6-mer frequency, TF over GST control)"
TGTATT,"1.34 fold enrichment (6-mer frequency, TF over GST control)","1.33 fold enrichment (6-mer frequency, TF over GST control)","1.3 fold enrichment (6-mer frequency, TF over GST control)","1.4 fold enrichment (6-mer frequency, TF over GST control)","1.36 fold enrichment (6-mer frequency, TF over GST control)","1.33 fold enrichment (6-mer frequency, TF over GST control)","1.32 fold enrichment (6-mer frequency, TF over GST control)","1.24 fold enrichment (6-mer frequency, TF over GST control)","1.56 fold enrichment (6-mer frequency, TF over GST control)","1.4 fold enrichment (6-mer frequency, TF over GST control)"
AAACTT,"1.3 fold enrichment (6-mer frequency, TF over GST control)","1.22 fold enrichment (6-mer frequency, TF over GST control)","1.37 fold enrichment (6-mer frequency, TF over GST control)","1.36 fold enrichment (6-mer frequency, TF over GST control)","1.26 fold enrichment (6-mer frequency, TF over GST control)","1.23 fold enrichment (6-mer frequency, TF over GST control)","1.28 fold enrichment (6-mer frequency, TF over GST control)","1.13 fold enrichment (6-mer frequency, TF over GST control)","1.21 fold enrichment (6-mer frequency, TF over GST control)","1.27 fold enrichment (6-mer frequency, TF over GST control)"
TGGTAT,"1.26 fold enrichment (6-mer frequency, TF over GST control)","1.37 fold enrichment (6-mer frequency, TF over GST control)","1.35 fold enrichment (6-mer frequency, TF over GST control)","1.39 fold enrichment (6-mer frequency, TF over GST control)","1.42 fold enrichment (6-mer frequency, TF over GST control)","1.47 fold enrichment (6-mer frequency, TF over GST control)","1.33 fold enrichment (6-mer frequency, TF over GST control)","1.45 fold enrichment (6-mer frequency, TF over GST control)","1.39 fold enrichment (6-mer frequency, TF over GST control)","1.37 fold enrichment (6-mer frequency, TF over GST control)"
ACTCTA,"1.45 fold enrichment (6-mer frequency, TF over GST control)","1.48 fold enrichment (6-mer frequency, TF over GST control)","1.63 fold enrichment (6-mer frequency, TF over GST control)","1.63 fold enrichment (6-mer frequency, TF over GST control)","1.41 fold enrichment (6-mer frequency, TF over GST control)","1.43 fold enrichment (6-mer frequency, TF over GST control)","1.41 fold enrichment (6-mer frequency, TF over GST control)","1.36 fold enrichment (6-mer frequency, TF over GST control)","1.52 fold enrichment (6-mer frequency, TF over GST control)","1.42 fold enrichment (6-mer frequency, TF over GST control)"
